In PubChem BioAssay:
Active and inactive are the calls of the source.

Columns and labels:
[1] = tested on: Plasmodium falciparum Sir2 (PF13_0152, Sir2A); assay: pfSir2 binders on small-molecule microarrays, primary screen, biochemical, small-molecule microarray, 635 nm fluorescence (AID 1098); settings: small-molecule microarray binding, fluorescence 635 nm; higher = more signal;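 also: score merges spot fluorescence intensity with its signal-to-noise ratio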
[2] = small-molecule microarray binders of probe aDKK1, primary screen, biochemical, biotinylated probe, 635/667 nm fluorescence (AID 1099); settings: higher = more signal;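 also: score merges 667nm spot fluorescence with signal to noise across triplicate slides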
[3] = small-molecule microarray binders of probe aCHRDL2, primary screen, biochemical, biotinylated probe, 635/667 nm fluorescence (AID 1100); settings: higher = more signal
[4] = splicing luciferase reporter signal modulators, primary screen, spliceosome inhibition project, cell-based, HEK293, splice +/- reporter (AID 1101); settings: luminescence, 24 h, higher = more signal, called active from +8 up or from −8 down;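 also: HEK293 cells carrying a splicing-competent luciferase reporter gene; test concentration not given here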
[5] = biological target: Fibroblast growth factor 10 (Homo sapiens) (UniProt O15520); assay: FGF10 binders on small-molecule microarrays, primary screen, biochemical, small-molecule microarray, 635 nm fluorescence (AID 1102); settings: FGF10 binding, fluorescence 635 nm, higher = more signal
Sequence of Fibroblast growth factor 10 (Homo sapiens) (O15520 whole entry, looked up): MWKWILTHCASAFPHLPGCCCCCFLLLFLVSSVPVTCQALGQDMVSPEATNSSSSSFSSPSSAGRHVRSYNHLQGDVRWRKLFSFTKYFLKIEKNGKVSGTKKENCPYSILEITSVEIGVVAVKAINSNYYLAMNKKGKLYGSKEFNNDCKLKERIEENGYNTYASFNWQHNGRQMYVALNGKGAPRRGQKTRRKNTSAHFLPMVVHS

[6] = tested on: glycogen synthase kinase-3 (GSK3A per assay name; protocol says GSK3B); assay: GSK3 binders on small-molecule microarrays, primary screen, biochemical, small-molecule microarray, 635 nm fluorescence, GSK3A (AID 1103); settings: small-molecule microarray binding, fluorescence 635 nm; higher = more signal; also: the record names both GSK3A and GSK3B
[7] = biological target: Epidermal growth factor receptor (Homo sapiens) (UniProt P00533); assay: EGFR binders on small-molecule microarrays, primary screen, biochemical, small-molecule microarray, 635 nm fluorescence (AID 1104); settings: EGFR binding, higher = more signal;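 also: score merges 667 nm emission intensity with spot signal to noise over triplicate slides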
Sequence of Epidermal growth factor receptor (Homo sapiens) (P00533 whole entry, looked up): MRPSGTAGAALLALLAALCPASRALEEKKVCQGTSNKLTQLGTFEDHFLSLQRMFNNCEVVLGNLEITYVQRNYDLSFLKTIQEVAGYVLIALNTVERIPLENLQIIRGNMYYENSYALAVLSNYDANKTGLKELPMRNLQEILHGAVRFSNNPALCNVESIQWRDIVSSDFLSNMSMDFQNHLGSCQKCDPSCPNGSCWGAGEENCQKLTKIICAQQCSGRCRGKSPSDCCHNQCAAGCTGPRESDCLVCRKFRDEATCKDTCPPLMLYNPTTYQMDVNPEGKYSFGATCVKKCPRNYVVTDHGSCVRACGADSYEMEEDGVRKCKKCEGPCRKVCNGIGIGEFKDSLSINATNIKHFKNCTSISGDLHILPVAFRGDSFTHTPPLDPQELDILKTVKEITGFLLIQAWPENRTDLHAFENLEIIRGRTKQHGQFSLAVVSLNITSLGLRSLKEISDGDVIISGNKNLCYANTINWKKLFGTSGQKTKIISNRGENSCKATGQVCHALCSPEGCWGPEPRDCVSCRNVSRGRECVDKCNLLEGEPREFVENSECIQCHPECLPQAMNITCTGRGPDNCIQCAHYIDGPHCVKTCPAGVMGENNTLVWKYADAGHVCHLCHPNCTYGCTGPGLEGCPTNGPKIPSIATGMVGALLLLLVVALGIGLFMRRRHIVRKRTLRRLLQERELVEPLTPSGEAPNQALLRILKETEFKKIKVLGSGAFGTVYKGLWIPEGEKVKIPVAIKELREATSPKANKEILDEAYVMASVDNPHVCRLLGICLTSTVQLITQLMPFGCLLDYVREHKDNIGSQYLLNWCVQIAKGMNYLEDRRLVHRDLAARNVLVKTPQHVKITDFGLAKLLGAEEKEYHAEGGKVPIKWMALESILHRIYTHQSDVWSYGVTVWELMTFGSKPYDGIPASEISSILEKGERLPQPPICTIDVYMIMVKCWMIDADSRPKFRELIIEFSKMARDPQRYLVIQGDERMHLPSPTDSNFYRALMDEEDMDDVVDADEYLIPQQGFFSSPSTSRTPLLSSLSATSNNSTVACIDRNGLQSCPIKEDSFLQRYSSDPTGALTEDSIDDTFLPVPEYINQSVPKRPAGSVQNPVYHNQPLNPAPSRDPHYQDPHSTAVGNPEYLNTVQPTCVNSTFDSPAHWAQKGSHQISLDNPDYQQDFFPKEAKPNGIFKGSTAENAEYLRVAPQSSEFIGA

[8] = biological target: Follistatin-related protein 3 (Homo sapiens) (UniProt O95633); assay: FSTL3 binders on small-molecule microarrays, primary screen, biochemical, small-molecule microarray, 635 nm fluorescence (AID 1105); settings: FSTL3 binding, higher = more signal;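 also: score merges emission near 667 nm and signal to noise per printed spot across three slides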
Sequence of Follistatin-related protein 3 (Homo sapiens) (O95633 whole entry, looked up): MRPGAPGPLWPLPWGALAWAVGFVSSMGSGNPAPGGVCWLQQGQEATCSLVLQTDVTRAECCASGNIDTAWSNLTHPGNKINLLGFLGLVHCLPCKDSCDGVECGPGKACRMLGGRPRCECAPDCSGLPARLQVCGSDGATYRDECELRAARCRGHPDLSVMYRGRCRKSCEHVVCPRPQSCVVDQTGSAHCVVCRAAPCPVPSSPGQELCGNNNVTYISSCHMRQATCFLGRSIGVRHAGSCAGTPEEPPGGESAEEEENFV

[9] = biological target: Dickkopf-related protein 1 (Homo sapiens) (UniProt O94907); assay: DKK1 binders on small-molecule microarrays, primary screen, biochemical, small-molecule microarray, 635 nm fluorescence scan (AID 1106); settings: DKK1 binding, higher = more signal;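 also: score merges emission near 667 nm with signal to noise over three replicate slides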
Sequence of Dickkopf-related protein 1 (Homo sapiens) (O94907 whole entry, looked up): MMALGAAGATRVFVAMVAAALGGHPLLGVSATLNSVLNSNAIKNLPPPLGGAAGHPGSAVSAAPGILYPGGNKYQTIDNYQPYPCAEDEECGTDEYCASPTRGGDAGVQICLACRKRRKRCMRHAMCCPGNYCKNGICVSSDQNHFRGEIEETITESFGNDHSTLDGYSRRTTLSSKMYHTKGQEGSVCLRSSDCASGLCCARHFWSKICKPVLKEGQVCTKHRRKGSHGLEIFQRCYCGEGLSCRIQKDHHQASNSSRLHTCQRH

[10] = tested on: Inhibin beta A chain (activin A); assay: INHBA (activin A) binders on microarrays, primary screen, biochemical, small-molecule microarray, 635 nm fluorescence scan (AID 1107); settings: small-molecule microarray binding, higher = more signal;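 also: mouse activin A protein probed at 4.33 µg/mL on printed slides; score merges bound-protein fluorescence near 667 nm with spot signal-to-noise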
[11] = tested on: Human papillomavirus type 1a protein E7 (residues 44-93); assay: HPV1a E7 fragment binders on microarrays, primary screen, biochemical, small-molecule microarray, residues 44-93, 635 nm fluorescence (AID 1108); settings: small-molecule microarray binding, fluorescence 635 nm; higher = more signal;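 also: E7 fragment applied at 1 µg/mL in TBST for 1 h at 4 C; score combines spot fluorescence with its signal to noise ratio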
[12] = modulators of HCV replicon luciferase signal, primary screen, HCV replication inhibitor project, Huh7 cells, luciferase reporter (AID 1109); settings: 48 h, higher = more signal;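 also: huh7 hepatoma cells harbouring a luciferase neomycin HCV replicon reporter; luciferase luminescence as measure of HCV replicon replication; test concentration not given here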
[13] = biological target: Left-right determination factor 2 (Homo sapiens) (UniProt O00292); assay: LEFTY2 binders on small-molecule microarrays, primary screen, biochemical, small-molecule microarray, 635 nm fluorescence scan (AID 1110); settings: LEFTY2 binding, higher = more signal
Sequence of Left-right determination factor 2 (Homo sapiens) (O00292 whole entry, looked up): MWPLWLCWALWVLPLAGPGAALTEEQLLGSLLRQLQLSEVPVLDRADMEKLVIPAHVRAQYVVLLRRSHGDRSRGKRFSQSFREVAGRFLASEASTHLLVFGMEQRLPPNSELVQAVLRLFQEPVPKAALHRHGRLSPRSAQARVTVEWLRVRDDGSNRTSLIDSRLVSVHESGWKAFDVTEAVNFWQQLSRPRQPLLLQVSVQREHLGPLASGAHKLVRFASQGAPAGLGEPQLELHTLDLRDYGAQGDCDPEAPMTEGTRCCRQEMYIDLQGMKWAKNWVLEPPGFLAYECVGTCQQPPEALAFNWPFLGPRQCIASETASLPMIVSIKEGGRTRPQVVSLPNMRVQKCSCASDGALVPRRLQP

[14] = biological target: Calmodulin-1 (Homo sapiens) (UniProt P0DP23); assay: CALM1 binders on microarrays, EGTA buffer, profiling panel, biochemical, small-molecule microarray, Cy5-labelled CALM1 (AID 1111); settings: Cy5-CALM1 binding fluorescence, higher = more signal;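 also: labelled calmodulin applied in Tris saline Tween buffer holding calcium plus EGTA and DTT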
[15] = biological target: Calmodulin-1 (Homo sapiens) (UniProt P0DP23); assay: calcium-bound CALM1 binders on microarrays, profiling panel, artefact control for SMM control-protein annotation, biochemical, small-molecule microarray, Cy5-labelled CALM1, plus calcium (AID 1112); settings: Cy5-CALM1 binding fluorescence, higher = more signal;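 also: score merges spot fluorescence with signal to noise from triplicate slides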
[16] = small-molecule microarray binders of probe aWnt5a, primary screen, biochemical, biotinylated probe, 635/667 nm fluorescence (AID 1113); settings: higher = more signal;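 also: score merges 667 nm fluorescence intensity with signal-to-noise per printed feature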
[17] = small-molecule microarray binders of probe aShh, primary screen, biochemical, biotinylated probe, 635/667 nm fluorescence (AID 1114); settings: higher = more signal;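 also: probe is biotin-labelled aShh protein from a stem cell growth factor screen; measures binding of labelled protein to compounds printed on the slide; score merges feature fluorescence at 667 nm with signal-to-noise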
[18] = small-molecule microarray binders of probe aNog, primary screen, biochemical, biotinylated probe, 635/667 nm fluorescence (AID 1115); settings: higher = more signal;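 also: probe is biotinylated aNog protein used at 0.15 µg/mL for 1 h at 4 C; z-score combines 667 nm fluorescence of each spot with its signal to noise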
[19] = biological target: Torsin-1A-interacting protein 1 (Homo sapiens) (UniProt Q5JTV8); assay: LAP1 binders from COS7 cell lysate, primary screen, small-molecule microarray, 635/667 nm fluorescence (AID 1116); settings: COS7-hLAP1 lysate binding, 635 nm fluorescence, higher = more signal
Sequence of Torsin-1A-interacting protein 1 (Homo sapiens) (Q5JTV8 whole entry, looked up): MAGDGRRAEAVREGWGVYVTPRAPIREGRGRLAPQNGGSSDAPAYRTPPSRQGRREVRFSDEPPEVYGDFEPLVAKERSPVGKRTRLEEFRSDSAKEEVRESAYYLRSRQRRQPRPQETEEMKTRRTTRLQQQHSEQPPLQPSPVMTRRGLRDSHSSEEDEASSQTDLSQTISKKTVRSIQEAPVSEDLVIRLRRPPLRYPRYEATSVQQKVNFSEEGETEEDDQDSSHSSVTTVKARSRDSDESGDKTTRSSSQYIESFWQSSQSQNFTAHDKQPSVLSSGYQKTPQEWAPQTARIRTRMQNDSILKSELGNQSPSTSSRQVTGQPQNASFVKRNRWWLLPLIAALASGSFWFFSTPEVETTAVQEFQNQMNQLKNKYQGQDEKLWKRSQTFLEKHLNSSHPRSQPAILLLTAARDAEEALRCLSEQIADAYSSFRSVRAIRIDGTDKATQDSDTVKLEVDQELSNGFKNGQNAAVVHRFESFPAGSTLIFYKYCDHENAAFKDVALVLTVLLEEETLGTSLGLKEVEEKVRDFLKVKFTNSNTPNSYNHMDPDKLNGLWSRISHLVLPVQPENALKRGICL

[20] = biological target: Alpha-bungarotoxin (Bungarus multicinctus) (UniProt P60615); assay: alpha-bungarotoxin binders on microarray, profiling panel, artefact control for SMM control protein annotation, biochemical, small-molecule microarray, Alexa647 label, 635/667 nm fluorescence (AID 1117); settings: alpha-BTX-A647 binding fluorescence, higher = more signal
Sequence of Alpha-bungarotoxin (Bungarus multicinctus) (P60615 whole entry, looked up): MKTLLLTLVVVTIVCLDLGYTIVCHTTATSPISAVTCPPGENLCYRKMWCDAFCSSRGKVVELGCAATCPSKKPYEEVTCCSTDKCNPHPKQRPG

SMILES | composite z-score [1] | composite z-score [2] | composite z-score [3] | z-score [4] | composite z-score [5] | composite z-score [6] | composite z-score [7] | composite z-score [8] | composite z-score [9] | composite z-score [10] | composite z-score [11] | z-score [12] | composite z-score [13] | composite z-score [14] | composite z-score [15] | composite z-score [16] | composite z-score [17] | composite z-score [18] | composite z-score [19] | composite z-score [20]
COCCOC(=O)N1C(=O)[C@@]2(c3cc(C#CC4=CCCCC4)ccc31)[C@H](C(=O)N1CCc3cc(OC)c(OC)cc3C1)[C@H]1C(=O)O[C@H](c3ccccc3)[C@H](c3ccccc3)N1[C@@H]2c1ccccc1OCCO | 0.763 | -0.0567 | 0.185 | -0.176 (inactive) | 0.964 | 1.2 | 0.501 | 1 | 0.406 | 0.59 | 0.899 | -1.35 | 0.546 | 0.805 | 0.512 | -0.107 | -0.153 | 0.365 | 0.261 | 0.917
CC(C)NC(=O)[C@@H]1c2ccccc2C(=O)N(Cc2ccccc2Cl)[C@H]1c1ccc(CO)cc1 | 0.284 | 0.0098 | 0.448 | 0.62 (inactive) | -0.584 | 0.0016 | -0.903 | -0.398 | -0.645 | 0.365 | 1.17 | -0.657 | -0.998 | -0.0984 | 0.29 | -0.13 | -0.0769 | 0.139 | 1.25 | -0.436
CN(C)CCCCNC(=O)[C@H]1C[C@H]2C(=O)N[C@@H](Cc3ccccc3)C(=O)N2[C@H]1c1ccc(O)cc1 | 0.725 | -0.0299 | -0.0646 | -1.03 (inactive) | 1.4 | 1.2 | 0.425 | 1.39 | 1.5 | -0.44 | 1.38 | 0.506 | 1.17 | 0.561 | 0.746 | -0.0866 | -0.0243 | 0.355 | 0.945 | 1.55
COC(=O)[C@@]1(Cc2ccccc2)[C@H]2c3cc(C(=O)N4CCCC4)n(Cc4ccc(C)o4)c3C[C@H]2CN1C(=O)c1ccccc1 | 1.21 | 0.526 | 1.13 | -2.62 (inactive) | -0.143 | 0.0411 | 0.36 | 0.276 | -0.578 | 1.23 | 0.114 | -1.82 | -0.334 | 1.58 | -0.149 | -0.213 | -0.214 | -0.153 | 0.618 | 0.326
CC(c1ccccc1)C(O)C1C=CC2C(=O)NC(=O)C2N1Nc1ccccn1 (stereo not given) | 0.459 | 0.0178 | 0.585 | 1.63 (inactive) | 0.831 | 0.767 | 0.532 | 1.01 | 0.481 | 1.41 | 1.35 | 0.355 | 0.313 | -0.104 | -0.487 | -0.0478 | -0.138 | 0.496 | 0.903 | 0.672
N#Cc1ccc(NN2C(C(O)c3ccc([N+](=O)[O-])cc3)C=CC3C(=O)N(c4ccccc4)C(=O)C32)cc1 (stereo not given) | 1.29 | 0.829 | 1.08 | 2.23 (inactive) | 0.626 | 0.751 | 0.0159 | 0.422 | -0.392 | 0.787 | 0.61 | 0.69 | 0.0872 | 0.971 | 0.235 | 0.119 | 0.935 | 1.18 | 0.818 | 0.752
